Screens (PubChem BioAssay)
Sampled rows, rich in hits. Any-hit rate of the full collection: about 6.6%.
PTAP TSG101 blk – blocks PTAP/TSG101 interaction to inhibit HIV-1 budding; Potency, µM (top dose mostly 115 µM), for inactives: top-dose activity change, negative = inhibition, usual class: inhibitors; Fluorescence polarization, FITC-PTAP peptide / Tsg101 binding; 340,000 tested, under 10 active; AID 493005; active = well fitted inhibition curve with a large enough effect in the main read-out, with a control signal flat, not every such curve was filed as active; inconclusive = small, poorly fitted or top-dose-only effect, or effect the other way, or a change in a side signal; inactive = no such curve, though single readings can be large or run the other way; note: % of control where 0% means no effect
Target sequence (Q99816 whole entry, looked up): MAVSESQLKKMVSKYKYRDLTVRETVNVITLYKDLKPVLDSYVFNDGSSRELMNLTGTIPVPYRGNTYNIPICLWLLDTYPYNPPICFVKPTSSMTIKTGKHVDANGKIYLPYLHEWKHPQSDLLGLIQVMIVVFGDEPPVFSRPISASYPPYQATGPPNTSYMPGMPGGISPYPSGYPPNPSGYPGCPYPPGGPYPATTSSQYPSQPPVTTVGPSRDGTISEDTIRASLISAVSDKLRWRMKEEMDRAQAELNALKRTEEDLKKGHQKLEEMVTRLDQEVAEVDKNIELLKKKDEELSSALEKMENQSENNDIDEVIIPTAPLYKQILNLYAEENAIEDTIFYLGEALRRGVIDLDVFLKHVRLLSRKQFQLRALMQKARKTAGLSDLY
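Steps: Tsg101 binding domain dispensed (10 uM final), compounds pinned in DMSO, FITC-labeled PTAP-motif peptide added (50 nM final); after 20 min binding at room temperature, polarization measured.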
KB-3-1 cytotox – KB-3-1 parental cell cytotoxicity; KB-3-1 viability, CellTiter-Glo ATP luminescence, 72 h; Potency, µM (top dose mostly 46.1 µM), most hits filed as cytotoxic; 1.4% of 400,000 active; note: % is set by controls: 0 for no effect and ±100 for the full control effect; nearly all actives have a fitted effect of over 60% in size
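Here the drug-naive KB-3-1 line serves as comparator for MDR sub-line selectivity; cells received compound titrations, 72 h at 37 °C, then CellTiter-Glo readout.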
SW480 rerep – induces DNA re-replication in SW480 colon adenocarcinoma cells. SW480 DNA re-replication, Hoechst DNA content imaging, 48 h. Potency, µM (doses to about 46.1 µM), without a hit: top-dose re-replication activation, actives largely listed as activators. 1.8% of 340,000 active. AID 624297; note: % of control where 0% means no effect; nearly all actives have a fitted effect of over 55% in size
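Cells (250 per well) received 23 nL compound or DMSO by pin tool and were kept 48 hr at 37 C, 5% CO2. Nuclei were then stained with Hoechst for 40 min and scanned for DNA content.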
KB-V1 MDR tox – kills drug-selected multidrug resistant KB-V1 cells; KB-V1 MDR cells viability, CellTiter-Glo, 72 h; Potency, µM (series often up to 46.1 µM), actives largely listed as cytotoxic; 3.4% of 400,000 active; note: % is set by controls: 0 for no effect and ±100 for the full control effect; nearly all actives have a fitted effect of over 60% in size
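KB-V1, DMEM (no phenol red) + 10% FBS; cpd pin-transferred, titration series; 72 h, 37 degrees C; CellTiter-Glo, luminescence. Data normalized, curve-fit.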
MCF10A rerep – inducers of DNA re-replication in MCF 10A breast cells | AID 624296 | MCF 10A DNA re-replication, Hoechst nuclear intensity, 48 h | Potency, µM (top dose mostly 46.1 µM), inactives show top-dose activity, positive = re-replication, usual class: activators | 2.9% of 350,000 active; note: % of control where 0% means no effect; nearly all actives have a fitted effect of over 50% in size
RGS4 inh – blocks human RGS4-accelerated GTP hydrolysis. Transcreener GDP fluorescence polarization, RGS4-accelerated GTP hydrolysis. Potency, µM (top dose mostly 114 µM), without a hit: at the highest dose activity change, negative = inhibition, hits mostly inhibitors. 0.039% of 390,000 active. AID 504845; note: % is set by controls: 0 for no effect and ±100 for the full control effect; nearly all actives have a fitted effect of over 75% in size
Target sequence (P49798 whole entry, looked up): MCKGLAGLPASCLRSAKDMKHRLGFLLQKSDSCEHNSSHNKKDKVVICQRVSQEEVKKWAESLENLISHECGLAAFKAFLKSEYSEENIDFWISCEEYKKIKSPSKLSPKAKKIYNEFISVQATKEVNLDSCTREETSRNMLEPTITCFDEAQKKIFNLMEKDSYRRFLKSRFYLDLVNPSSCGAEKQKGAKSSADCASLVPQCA
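MLSMR compounds (23 nl, pin-transferred) preincubated 10 min at room temperature with a 500nM (2x) first reagent, then RGS4 at 900nM (2x) plus Transcreener GDP mix added; fluorescence polarization (620/688 nm) read before and after 90 min at 30 °C.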
* = called active by the depositor; [ ] = dose if it differs, or a comment. Unless noted, calls come from the whole dose curve; as a rule, active = well fitted curve in the direction sought with a large enough effect; inconclusive = small, poorly fitted or top-dose-only effect, or another doubt; inactive = no such curve, though single readings can be large; an effect the other way counts as inactive or inconclusive. Potency is the fitted concentration of half-maximal effect.

`CCCCOC(=O)n1c(SCC(=O)N(C)C)nc2ccccc21` gave KB-3-1 cytotox inactive, SW480 rerep -3%, KB-V1 MDR tox 16µM*, MCF10A rerep -6% and RGS4 inh -3%.
`C=CCn1c(SCC(=O)c2[nH]c(C)c(C(=O)OCC)c2C)nc2scc(-c3ccccc3)c2c1=O` gave PTAP TSG101 blk 1%, KB-3-1 cytotox inactive, SW480 rerep 8%, KB-V1 MDR tox inactive, MCF10A rerep inconclusive and RGS4 inh 39%.
Screening CCN1C(=O)S/C(=C/c2c(OCc3ccc(C(=O)O)cc3)ccc3ccccc23)C1=O returned PTAP TSG101 blk -9%, KB-3-1 cytotox inactive, SW480 rerep -405%, KB-V1 MDR tox inactive, MCF10A rerep 6.5µM* and RGS4 inh 10%.
`Cc1cccc2nc(-c3cccnc3)c(NCCC(C)C)n12` gave PTAP TSG101 blk -1%, KB-3-1 cytotox inactive, SW480 rerep -2%, KB-V1 MDR tox inconclusive, MCF10A rerep 21µM* and RGS4 inh 6%.
`O=c1c(Cl)c(N/N=C/c2ccc(Br)cc2)cnn1-c1ccccc1` gave PTAP TSG101 blk 1%, KB-3-1 cytotox inactive, SW480 rerep inconclusive, KB-V1 MDR tox inactive, MCF10A rerep 7.1µM* and RGS4 inh inconclusive.
Screening Cc1ccc(C(=O)NCC(=O)OCC(=O)c2cccc3ccccc23)cc1 returned KB-3-1 cytotox inactive, KB-V1 MDR tox inactive and RGS4 inh -15%.
`Cc1cccc(OCC(=O)Nc2ccc(O)c(-c3nc4ccccc4o3)c2)c1` gave KB-3-1 cytotox inactive and KB-V1 MDR tox inactive.
For COc1ccc2sc(-c3ccc(SC)cc3)c(/C=C/c3ccc(OC)c(OC)c3)c2c1 the results were PTAP TSG101 blk -2%, KB-3-1 cytotox inactive, SW480 rerep 17%, KB-V1 MDR tox inactive, MCF10A rerep 9.2µM* and RGS4 inh 12%.
Screening O=C(Nc1ccccc1N1CCN(C(=O)c2ccccc2)CC1)c1cc(Br)ccc1Cl returned PTAP TSG101 blk -1%, KB-3-1 cytotox inconclusive, SW480 rerep inconclusive, KB-V1 MDR tox 23µM*, MCF10A rerep -187%[0.0737 µM] and RGS4 inh 25%.
Screening O=C1/C(=C/c2cccnc2)SC(=S)N1NS(=O)(=O)c1ccccc1 returned PTAP TSG101 blk -1%, KB-3-1 cytotox inactive, SW480 rerep -4%, KB-V1 MDR tox inactive, MCF10A rerep -14% and RGS4 inh -53%.
COCCNC(=S)NN=C1CCC(c2ccccc2)CC1 (configuration not stated) was read as PTAP TSG101 blk 1%, KB-3-1 cytotox inactive, SW480 rerep inconclusive, KB-V1 MDR tox inactive, MCF10A rerep 11% and RGS4 inh -8%.
For COc1ccc(Cn2c(SCc3ccc(C(=O)NC(C)C)cc3)nc3cccnc32)cc1 the results were KB-3-1 cytotox inactive, KB-V1 MDR tox inactive and RGS4 inh -13%.
`N#CC1=C(N)Oc2cc(O)c(C=Nc3ccccc3)cc2C1c1ccccc1` (configuration not stated) gave PTAP TSG101 blk -1%, KB-3-1 cytotox inactive, SW480 rerep 26%, KB-V1 MDR tox inactive, MCF10A rerep 4.1µM* and RGS4 inh -11%.
CC(C)CC(=O)NCC(c1ccc2c(c1)OCO2)N1CCN(c2ccccc2F)CC1 (configuration not stated) was read as KB-3-1 cytotox inactive, KB-V1 MDR tox inactive and RGS4 inh -13%.
For CC(C)CSC1=NSC2=NC(=O)/C(=C\c3coc4ccccc4c3=O)C(=N)N12 the results were PTAP TSG101 blk inconclusive, KB-3-1 cytotox inactive, SW480 rerep -9%, KB-V1 MDR tox inactive, MCF10A rerep 21µM* and RGS4 inh inconclusive.
CC(=O)Nc1ccc(S(=O)(=O)N2CCN(CC3CC4C=CC3C4)CC2)cc1 (configuration not stated) was read as PTAP TSG101 blk -1%, KB-3-1 cytotox inactive, SW480 rerep 1.3µM*, KB-V1 MDR tox inconclusive, MCF10A rerep 12% and RGS4 inh -3%[56.9 µM].
COc1cccc(/C=C/c2nc(C#N)c(NCC(C)C)o2)c1 was read as PTAP TSG101 blk -14%, KB-3-1 cytotox inconclusive, SW480 rerep 21µM*, KB-V1 MDR tox inconclusive, MCF10A rerep 3.3µM* and RGS4 inh 20%.
Screening c1ccc(-c2nc(N3CCCCC3)nc3ccccc23)cc1 returned PTAP TSG101 blk -4%, KB-3-1 cytotox inactive, SW480 rerep inconclusive, KB-V1 MDR tox inactive, MCF10A rerep inconclusive and RGS4 inh 18%.
O=C(CCCn1ccc2cc(S(=O)(=O)N3CCCC3)ccc21)NCc1ccc(Cl)cc1 was read as RGS4 inh 15%.
`O=C1c2ccc([N+](=O)[O-])cc2C(=O)N1Cc1cccnc1` gave PTAP TSG101 blk -6%, KB-3-1 cytotox inactive, SW480 rerep -3%, KB-V1 MDR tox inconclusive, MCF10A rerep 2% and RGS4 inh 1%.
For O=C(Nc1cccc(-c2nc3ccccc3s2)c1)c1cc(-n2cnnc2)ccc1Cl the results were PTAP TSG101 blk -7%, KB-3-1 cytotox inconclusive, SW480 rerep inconclusive, KB-V1 MDR tox inactive, MCF10A rerep inconclusive and RGS4 inh -33%.
Cc1ccc(NS(=O)(=O)c2cccc(C(=O)N3CCCCCCC3)c2)cc1 was read as PTAP TSG101 blk -1%, KB-3-1 cytotox inactive, SW480 rerep -15%, KB-V1 MDR tox inconclusive, MCF10A rerep 29% and RGS4 inh 8%.
C=C1CCc2c([nH]c3ccc(OCC(C)C)cc23)C1=O was read as PTAP TSG101 blk -1%, KB-3-1 cytotox inconclusive, SW480 rerep inconclusive, KB-V1 MDR tox inconclusive, MCF10A rerep 4.6µM* and RGS4 inh -30%.
COc1ccccc1CNC(=O)C(=O)NCC1OCCN1S(=O)(=O)c1ccc(Br)cc1 (configuration not stated) was read as PTAP TSG101 blk -7%, KB-3-1 cytotox inactive, SW480 rerep 23µM*, KB-V1 MDR tox inconclusive, MCF10A rerep 0% and RGS4 inh 14%.
Screening CCOc1ccc(Cl)cc1C1=CC(=O)C[C@H](c2ccc(OC)cc2)C1 returned PTAP TSG101 blk 0%, KB-3-1 cytotox inconclusive, SW480 rerep 3.7µM*, KB-V1 MDR tox 4.6µM*, MCF10A rerep inconclusive and RGS4 inh -12%.
For CSc1nc2cc(S(=O)(=O)N3CCOCC3)ccc2s1 the results were PTAP TSG101 blk -7%, KB-3-1 cytotox inconclusive, SW480 rerep -9%, KB-V1 MDR tox inactive, MCF10A rerep -4% and RGS4 inh 30%.
`COc1ccc(Cl)cc1CC1(C)C(=O)Nc2ccc(-c3ccccc3OC)cc21` (configuration not stated) gave KB-3-1 cytotox inconclusive and KB-V1 MDR tox inactive.
